In PubChem BioAssay (NCATS):
“And” between values parts separate entries of the source, which are not always exact repeats. Identical values can stand only once. Results filed as inconclusive are left out. Entries that show only a call come without a potency. Where a structure was tested more than once in an assay, its records may differ in their call. The source made the active and inactive calls. Unless noted, calls follow the shape of the dose curve; as a rule, active = well fitted curve in the direction sought with a large enough effect; inconclusive = small, poorly fitted or top-dose-only effect, or another doubt; inactive = no such curve, though single readings can be large; an effect the other way counts as inactive or inconclusive.

Legend:
[1] = biological target: Voltage-gated inwardly rectifying potassium channel KCNH2 (Homo sapiens) (UniProt Q12809); experiment: qHTS Assay for Small Molecule Inhibitors of the Human hERG Channel Activity (AID 588834);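 also: lower thallium flux fluorescence means stronger hERG block; nearly all actives have a fitted effect of over 50% in size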; also: potency is read from the fitted curve at half-maximal effect
Method in brief: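 Concentration-response qHTS measuring drop in thallium-sensitive dye signal. U2OS cells carrying BacMam hERG; compound exposure ~10 min, then stimulation buffer and 2 min read at 1 sec intervals.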

[2] = biological target: Luciferin 4-monooxygenase (Photinus pyralis) (UniProt P08659); experiment: Biochemical firefly luciferase enzyme assay for NPC (AID 624030); also: nearly all actives have a fitted effect of over 70% in size; also: potency is read from the fitted curve at half-maximal effect
Method in brief: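 Direct inhibition of firefly luciferase enzyme (10 nM final, 50 mM Tris Acetate) assessed by luminescence within 5 minutes. Percent activity scaled between DMSO and PTC124 positive control, with concentration-effect curves classified by fit quality and response.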

[3] = S16 Schwann cell viability assay (CellTiter-Glo assay) (AID 624031);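 also: cellular ATP luminescence as a viability measure; series mostly up to about 58 µM; nearly all actives have a fitted effect of over 70% in size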
Method in brief: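 CellTiter-Glo ATP luminescence counter-screen in untransfected S16 rat Schwann cells, 24h compound exposure at 37 degree Celsius after overnight seeding (500-750 cells/well); response scaled between cell-free wells and DMSO (0% activity), curves classed by r2 and magnitude.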

[4] = S16 Schwann cell PMP22 intronic element firefly luciferase assay (AID 624032); also: nearly all actives have a fitted effect of over 30% in size; also: potency is read from the fitted curve at half-maximal effect
Method in brief: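 Luciferase reporter of PMP22 intronic-element expression in stably transfected S16 rat Schwann cells, read by ONE-Glo luminescence after 24 h compound exposure at 37 C. Activity scaled between DMSO (0%) and positive-control PTC124; concentration-effect curves quality-classified.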

[5] = S16 Schwann cell PMP22 intronic element beta-lactamase assay (AID 624044; calls by dose curve; also: nearly all actives have a fitted effect of over 15% in size; also: potency is read from the fitted curve at half-maximal effect)
Method in brief: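 Rat S16 Schwann cells with beta-Lac driven by a PMP22 intronic element, compound-treated 24 h at 37 °C. LiveBLAzer FRET B/G read: 460 nm normalized to potassium clavulanate vs DMSO; 535 nm FRET as viability; concentration-effect curves classified.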

[6] = biological target: Glutaminase kidney isoform, mitochondrial (Homo sapiens) (UniProt O94925); experiment: qHTS for Inhibitors of Glutaminase (GLS): LOPAC Validation (AID 624146); details: glutaminase enzyme activity inhibition; also: potency is read from the fitted curve at half-maximal effect; nearly all actives have a fitted effect of over 60% in size
Method in brief: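 Read-out is an Amplex red fluorescence increase coupled through glutamate oxidase and HRP, measured before and after 30 min room-temperature incubation. hKGA is in 45 mM KH2PO4 (pH 8.2) with 0.02% Tween-20; glutamine added as 1mM solution.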

[7] = biological target: Glucagon-like peptide 1 receptor (Homo sapiens) (UniProt P43220); experiment: qHTS of GLP-1 Receptor Agonists: LOPAC Validation (AID 624148);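 also: luminescence from a luciferase reporter switched on by cAMP; higher luminescence signal means agonism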
Method in brief: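 Agonism scored as increased luciferase luminescence driven by cAMP in HEK293 clones carrying GLP-1R. Cells settled 12 hours, received compound for 4-6 hr at 37 deg C, 5% CO2, and were read after 12 min detection reagent at RT.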

[8] = qHTS of Nrf2 Activators: LOPAC Validation (AID 624149)
Method in brief: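 AREc32 cells carrying an ARE-driven firefly luciferase were grown overnight in OPTI-MEM with 5% FBS, then exposed to compounds for 24 hr at 37 deg C. Luciferase signal was read after 30 min with Steady-Glo at RT.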

[9] = HTS Assay for Allosteric Antagonists of the Human D2 Dopamine Receptor: Hit Validation in HTRF (AID 624455);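 also: stable D1 dopamine receptor cell line scored for blocking the D1 response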
Method in brief: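 Hits were examined in an HTRF assay using cells stably expressing the D1 dopamine receptor, scoring inhibition of the D1-mediated response. The preceding primary screen tracked calcium flux after an EC80 dopamine addition in force-coupled, inducible Hek293 Trex D2 cells.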

Luciferin 4-monooxygenase (Photinus pyralis), sequence (P08659 whole entry, looked up): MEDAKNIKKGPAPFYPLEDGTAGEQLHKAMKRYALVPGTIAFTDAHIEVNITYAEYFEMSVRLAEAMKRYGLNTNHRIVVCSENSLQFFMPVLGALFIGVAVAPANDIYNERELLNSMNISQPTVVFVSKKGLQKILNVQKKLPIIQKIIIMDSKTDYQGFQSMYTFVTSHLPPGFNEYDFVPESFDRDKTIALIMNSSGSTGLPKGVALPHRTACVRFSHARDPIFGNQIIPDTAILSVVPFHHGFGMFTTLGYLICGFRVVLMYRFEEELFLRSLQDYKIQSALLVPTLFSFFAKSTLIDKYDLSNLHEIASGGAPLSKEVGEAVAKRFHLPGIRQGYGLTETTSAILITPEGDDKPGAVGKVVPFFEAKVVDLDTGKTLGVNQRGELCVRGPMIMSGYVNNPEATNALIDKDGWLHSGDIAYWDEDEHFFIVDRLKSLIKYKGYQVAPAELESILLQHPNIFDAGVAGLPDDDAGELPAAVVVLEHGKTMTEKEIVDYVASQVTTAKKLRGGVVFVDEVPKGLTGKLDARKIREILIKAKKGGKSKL
Voltage-gated inwardly rectifying potassium channel KCNH2 (Homo sapiens), sequence (Q12809 whole entry, looked up): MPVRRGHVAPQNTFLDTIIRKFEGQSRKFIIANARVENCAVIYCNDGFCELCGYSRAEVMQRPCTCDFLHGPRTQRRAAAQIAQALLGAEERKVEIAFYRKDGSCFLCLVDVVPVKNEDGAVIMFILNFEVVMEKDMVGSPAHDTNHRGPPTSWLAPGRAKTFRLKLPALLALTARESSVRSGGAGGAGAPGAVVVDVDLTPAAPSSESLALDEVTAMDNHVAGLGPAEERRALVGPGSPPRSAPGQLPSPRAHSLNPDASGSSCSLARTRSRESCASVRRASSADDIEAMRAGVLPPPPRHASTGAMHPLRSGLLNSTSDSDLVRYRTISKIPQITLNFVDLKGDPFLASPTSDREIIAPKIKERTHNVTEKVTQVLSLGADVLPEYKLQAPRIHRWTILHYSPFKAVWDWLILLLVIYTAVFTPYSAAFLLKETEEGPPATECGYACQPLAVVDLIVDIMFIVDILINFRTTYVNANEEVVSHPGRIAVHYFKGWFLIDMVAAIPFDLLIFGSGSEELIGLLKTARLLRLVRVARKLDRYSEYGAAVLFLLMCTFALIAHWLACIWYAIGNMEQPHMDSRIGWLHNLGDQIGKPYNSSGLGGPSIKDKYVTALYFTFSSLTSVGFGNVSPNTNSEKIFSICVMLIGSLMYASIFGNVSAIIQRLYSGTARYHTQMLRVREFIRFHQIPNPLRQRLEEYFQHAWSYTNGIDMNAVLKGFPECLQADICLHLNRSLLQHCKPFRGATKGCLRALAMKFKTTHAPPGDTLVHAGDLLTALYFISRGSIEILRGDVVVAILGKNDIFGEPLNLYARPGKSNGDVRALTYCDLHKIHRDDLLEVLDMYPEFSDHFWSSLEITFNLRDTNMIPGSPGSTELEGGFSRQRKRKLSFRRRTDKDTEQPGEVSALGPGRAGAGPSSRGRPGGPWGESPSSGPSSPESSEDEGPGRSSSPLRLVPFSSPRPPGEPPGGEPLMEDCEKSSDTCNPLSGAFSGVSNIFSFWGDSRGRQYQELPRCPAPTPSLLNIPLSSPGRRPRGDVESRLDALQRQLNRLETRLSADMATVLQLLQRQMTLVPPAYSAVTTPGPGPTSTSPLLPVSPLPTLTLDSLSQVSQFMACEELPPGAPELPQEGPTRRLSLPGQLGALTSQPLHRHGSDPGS
Glucagon-like peptide 1 receptor (Homo sapiens), sequence (P43220 whole entry, looked up): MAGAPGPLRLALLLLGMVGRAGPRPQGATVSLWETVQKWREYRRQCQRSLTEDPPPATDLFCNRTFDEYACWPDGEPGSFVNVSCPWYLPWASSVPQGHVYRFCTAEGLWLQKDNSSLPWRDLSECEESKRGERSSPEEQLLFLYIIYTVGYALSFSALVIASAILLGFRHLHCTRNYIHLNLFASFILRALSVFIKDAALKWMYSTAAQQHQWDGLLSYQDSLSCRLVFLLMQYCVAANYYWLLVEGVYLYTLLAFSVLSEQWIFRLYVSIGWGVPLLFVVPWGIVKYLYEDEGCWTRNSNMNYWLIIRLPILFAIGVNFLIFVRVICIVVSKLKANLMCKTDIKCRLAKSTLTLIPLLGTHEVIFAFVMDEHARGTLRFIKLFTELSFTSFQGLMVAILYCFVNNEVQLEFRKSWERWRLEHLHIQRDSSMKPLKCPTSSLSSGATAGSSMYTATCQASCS
Glutaminase kidney isoform, mitochondrial (Homo sapiens), sequence (O94925 whole entry, looked up, canonical isoform): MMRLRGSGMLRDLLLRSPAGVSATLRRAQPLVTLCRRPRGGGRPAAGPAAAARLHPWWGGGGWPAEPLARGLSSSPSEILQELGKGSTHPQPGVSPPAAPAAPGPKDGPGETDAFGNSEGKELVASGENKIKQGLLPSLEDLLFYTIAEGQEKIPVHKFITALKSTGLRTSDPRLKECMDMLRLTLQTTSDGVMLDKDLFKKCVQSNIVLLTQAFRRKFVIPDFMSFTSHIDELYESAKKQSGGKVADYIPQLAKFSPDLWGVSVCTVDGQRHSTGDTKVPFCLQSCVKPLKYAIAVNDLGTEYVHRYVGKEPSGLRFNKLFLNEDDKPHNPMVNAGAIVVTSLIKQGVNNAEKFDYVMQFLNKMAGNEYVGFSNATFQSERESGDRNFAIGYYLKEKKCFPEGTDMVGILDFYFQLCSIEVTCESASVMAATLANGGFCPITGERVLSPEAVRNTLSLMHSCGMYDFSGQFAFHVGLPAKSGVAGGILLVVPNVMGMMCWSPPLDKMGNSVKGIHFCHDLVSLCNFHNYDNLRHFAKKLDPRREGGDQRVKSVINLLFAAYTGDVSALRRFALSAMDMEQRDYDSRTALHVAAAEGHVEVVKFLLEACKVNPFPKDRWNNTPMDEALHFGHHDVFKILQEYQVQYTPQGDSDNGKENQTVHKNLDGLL

Question: Which Potency [1] does the source give for `CN1Cc2c(N)cccc2C(c2ccccc2)C1` (stereo not given) here?
Answer: inactive and 12.6 µM (active)

Question: And the Potency [2]?
Answer: inactive

Question: And the Potency [3]?
Answer: inactive

Question: And the Potency [4]?
Answer: inactive

Question: What about the Potency [5] of the same compound?
Answer: inactive

Question: And the Potency [6]?
Answer: 12.6 µM (active)

Question: What about the outcome [7] of the same compound?
Answer: inactive

Question: What about the outcome [8] of the same compound?
Answer: inactive

Question: And the outcome [9]?
Answer: inactive

Question: Which Potency [1] does the source give for `COc1cc(-c2ccc(-[n+]3nc(-c4ccccc4)nn3-c3ccc([N+](=O)[O-])cc3)c(OC)c2)ccc1-[n+]1nc(-c2ccccc2)nn1-c1ccc([N+](=O)[O-])cc1` here?
Answer: inactive

Question: What about the Potency [2] of the same compound?
Answer: inactive

Question: With `CCOc1ccc(N=Nc2ccc(N)cc2N)cc1` as the compound, how does the Potency [1] read?
Answer: inactive

Question: What about the Potency [2] of the same compound?
Answer: 0.203 µM (active)

Question: Which Potency [1] does the source give for `Cc1c(C)c2c(c(C)c1O)CC[C@@](C)(CCC[C@@H](C)CCC[C@@H](C)CCCC(C)C)O2` here?
Answer: inactive

Question: What about the Potency [2] of the same compound?
Answer: inactive

Question: What about the Potency [3] of the same compound?
Answer: inactive

Question: And the Potency [4]?
Answer: inactive

Question: And the Potency [5]?
Answer: inactive

Question: What does the source list for `CC1=C(/C=C/C(C)=C/C=C/C(C)=C/C=C/C=C(C)/C=C/C=C(C)/C=C/C2=C(C)C(=O)CCC2(C)C)C(C)(C)CCC1=O`?
Answer: Potency [1]: inactive; Potency [2]: inactive; Potency [3]: inactive; Potency [4]: inactive; Potency [5]: inactive

Question: For `NCc1ccccc1CC(=O)N[C@@H]1C(=O)N2C(C(=O)O)=C(CSc3nnnn3CC(=O)O)CS[C@H]12`, which Potency [1] is on record?
Answer: inactive

Question: Which Potency [1] does the source give for `CC(C(=O)O)c1ccc(N2Cc3ccccc3C2=O)cc1` (stereo not given) here?
Answer: inactive

Question: What about the Potency [2] of the same compound?
Answer: 0.181 µM (active)

Question: What about the Potency [3] of the same compound?
Answer: inactive

Question: What about the Potency [4] of the same compound?
Answer: inactive

Question: And the Potency [5]?
Answer: inactive

Question: With `CC1(C)S[C@@H]2[C@H](NC(=O)C(C(=O)O)c3ccsc3)C(=O)N2[C@H]1C(=O)O` (stereo not given in full) as the compound, how does the Potency [1] read?
Answer: inactive

Question: For `OCCO[C@@H]1[C@@H](O)[C@H](O)[C@@H](CO)O[C@@H]1O`, which Potency [1] is on record?
Answer: inactive

Question: For `CC1(C)S[C@@H]2[C@H](NC(=O)Cc3ccccc3)C(=O)N2[C@H]1C(=O)O`, which Potency [1] is on record?
Answer: inactive

Question: For `CC[N+](CC)(CC)CCC(O)(c1ccccc1)C1CCCCC1` (stereo not given), which Potency [1] is on record?
Answer: inactive

Question: With `COC(=O)CCC(=O)CN` as the compound, how does the Potency [1] read?
Answer: inactive

Question: And the Potency [2]?
Answer: inactive

Question: What about the Potency [3] of the same compound?
Answer: inactive

Question: What about the Potency [4] of the same compound?
Answer: inactive

Question: Which results are given for `CC(=O)Oc1cc(C)c(OC(C)=O)c2ccccc12`?
Answer: Potency [1]: inactive; Potency [2]: inactive; Potency [4]: 28.7 µM (active); Potency [5]: inactive

Question: For `O=C1CSC2(CCN(CCCN3c4ccccc4Sc4ccc(Cl)cc43)CC2)N1`, which Potency [1] is on record?
Answer: 7.08 µM (active)

Question: What about the Potency [2] of the same compound?
Answer: inactive

Question: And the Potency [4]?
Answer: 32.2 µM (active)

Question: And the Potency [5]?
Answer: inactive

Question: With `COC(F)(F)C(Cl)Cl` as the compound, how does the Potency [1] read?
Answer: inactive

Question: And the Potency [2]?
Answer: inactive

Question: What about the Potency [4] of the same compound?
Answer: inactive

Question: And the Potency [5]?
Answer: inactive

Question: With `Nc1c(Br)cc(Br)cc1CNC1CCC(O)CC1` (stereo not given) as the compound, how does the Potency [1] read?
Answer: inactive

Question: And the Potency [2]?
Answer: inactive

Question: What about the Potency [4] of the same compound?
Answer: inactive

Question: What about the Potency [5] of the same compound?
Answer: inactive

Question: Which Potency [1] does the source give for `O=S(=O)(O)c1ccc2c(N=Nc3ccc(S(=O)(=O)O)c4ccccc34)c(O)c(S(=O)(=O)O)cc2c1` here?
Answer: inactive

Question: What about the Potency [5] of the same compound?
Answer: inactive

Question: Which Potency [1] does the source give for `C[C@@H]1CCC2[C@@H](C)[C@@H](O)O[C@@H]3O[C@@]4(C)CC[C@@H]1[C@@]23OO4` (stereo not given in full) here?
Answer: inactive

Question: What about the Potency [2] of the same compound?
Answer: inactive

Question: And the Potency [4]?
Answer: 1.02 µM (active)

Question: What about the Potency [5] of the same compound?
Answer: inactive

Question: Which Potency [1] does the source give for `C#CCOc1ccc2c(C)cc(=O)oc2c1` here?
Answer: inactive

Question: And the Potency [2]?
Answer: inactive

Question: And the Potency [4]?
Answer: inactive

Question: What about the Potency [5] of the same compound?
Answer: inactive

Question: For `CCOC(=O)C1=C(C)NC(C)=C(C(=O)OCC)C1c1ccccc1C=CC(=O)OC(C)(C)C`, which Potency [1] is on record?
Answer: inactive

Question: And the Potency [2]?
Answer: inactive

Question: And the Potency [5]?
Answer: inactive

Question: Which Potency [1] does the source give for `CC(=O)Oc1c(C)cc(OCC(O)CNC(C)C)c(C)c1C` (stereo not given) here?
Answer: inactive

Question: And the Potency [2]?
Answer: inactive

Question: And the Potency [4]?
Answer: inactive

Question: And the Potency [5]?
Answer: inactive

Question: What does the source list for `CCCC(=O)Nc1ncnc2c1ncn2C1OC2COP(=O)(O)OC2C1OC(=O)CCC` (stereo not given)?
Answer: Potency [1]: inactive; Potency [2]: inactive; Potency [4]: 5.73 µM (active); Potency [5]: inactive

Question: With `CCCCCCCCCCCC[n+]1ccc2ccccc2c1` as the compound, how does the Potency [1] read?
Answer: 3.16 µM (active)

Question: And the Potency [2]?
Answer: inactive

Question: And the Potency [4]?
Answer: 0.907 µM (active)

Question: What about the Potency [5] of the same compound?
Answer: 19.9 µM (active)

Question: Which Potency [1] does the source give for `CC[C@@]1(O)C(=O)OCc2c1cc1n(c2=O)Cc2cc3c([N+](=O)[O-])cccc3nc2-1` here?
Answer: inactive

Question: And the Potency [2]?
Answer: inactive

Question: What about the Potency [4] of the same compound?
Answer: 0.203 µM (active)

Question: And the Potency [5]?
Answer: 1.41 µM (active)

Question: With `C=CCSSSCC=C` as the compound, how does the Potency [1] read?
Answer: inactive

Question: And the Potency [2]?
Answer: inactive

Question: What about the Potency [4] of the same compound?
Answer: inactive

Question: What about the Potency [5] of the same compound?
Answer: inactive

Question: For `CCCCCCCCCCCCCCCC(=O)OCC(COC(=O)CCCCCCCCCCCCCCC)OC(=O)CCCCCCCCCCCCCCC`, which Potency [1] is on record?
Answer: inactive

Question: And the Potency [2]?
Answer: inactive

Question: What about the Potency [4] of the same compound?
Answer: inactive

Question: And the Potency [5]?
Answer: inactive

Question: With `CC(NNC(=O)c1ccccc1)c1ccccc1` (stereo not given) as the compound, how does the Potency [1] read?
Answer: inactive

Question: And the Potency [4]?
Answer: inactive

Question: What about the Potency [5] of the same compound?
Answer: inactive

Question: For `CCNC(=O)[C@@H]1CCCN1C(=O)[C@H](CCCN=C(N)N)NC(=O)[C@H](CC(C)C)NC(=O)[C@@H](Cc1c[nH]c2ccccc12)NC(=O)[C@H](Cc1ccc(O)cc1)NC(=O)[C@H](CO)NC(=O)[C@H](Cc1c[nH]c2ccccc12)NC(=O)[C@H](Cc1cnc[nH]1)NC(=O)[C@@H]1CCC(=O)N1`, which Potency [1] is on record?
Answer: 2.51 µM (active)

Question: And the Potency [2]?
Answer: inactive

Question: And the Potency [4]?
Answer: 4.55 µM (active)

Question: And the Potency [5]?
Answer: 22.4 µM (active)

Question: What does the source list for `COc1ccc2c3c1O[C@H]1C[C@@H](O)C=C[C@@]31CCN(C)C2`?
Answer: Potency [1]: inactive; Potency [2]: inactive; Potency [4]: inactive; Potency [5]: inactive

Question: With `CCN(CC)CCOc1ccc(-c2nc3cc(Cl)ccc3s2)cc1` as the compound, how does the Potency [1] read?
Answer: 5.01 µM (active)

Question: And the Potency [2]?
Answer: 6.42 µM (active)

Question: And the Potency [4]?
Answer: inactive

Question: What about the Potency [5] of the same compound?
Answer: inactive
